Measurements taken from PubChem BioAssay AID686948 (National Center for Advancing Translational Sciences (NCATS), 2013).
Active and inactive are the calls of the source. The call rests on the fitted dose curve; in most records, active means well fitted inhibition curve with a large enough effect; inactive means flat fitted curve, though single readings scatter.

What follows are compounds tested against Tyrosine-protein kinase Yes (Homo sapiens) (UniProt P07947) (assay: qHTS for small molecule inhibitors of Yes1 kinase: Confirmatory screen on the cherrypicks). Conditions: Recombinant Yes1, ADP-Glo luminescence, poly(E4Y) substrate.
Sequence of Tyrosine-protein kinase Yes (Homo sapiens) (P07947 whole entry, looked up): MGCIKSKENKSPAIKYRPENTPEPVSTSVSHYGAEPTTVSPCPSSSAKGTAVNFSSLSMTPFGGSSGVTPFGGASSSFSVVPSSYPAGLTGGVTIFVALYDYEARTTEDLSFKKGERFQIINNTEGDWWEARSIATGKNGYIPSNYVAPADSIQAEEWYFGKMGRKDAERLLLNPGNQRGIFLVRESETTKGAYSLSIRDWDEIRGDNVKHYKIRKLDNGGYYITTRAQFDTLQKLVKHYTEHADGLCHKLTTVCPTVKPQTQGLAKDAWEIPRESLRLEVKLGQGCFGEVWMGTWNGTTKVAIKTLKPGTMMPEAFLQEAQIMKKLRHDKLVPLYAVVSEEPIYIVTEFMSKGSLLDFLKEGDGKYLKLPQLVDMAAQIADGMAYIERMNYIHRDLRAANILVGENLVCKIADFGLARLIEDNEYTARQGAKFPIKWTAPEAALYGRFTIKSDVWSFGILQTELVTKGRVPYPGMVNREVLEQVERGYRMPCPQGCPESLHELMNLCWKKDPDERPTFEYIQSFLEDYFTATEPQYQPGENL
Source text: The Src family of non-receptor protein tyrosine kinases contains nine members, including Yes1, Src, Fyn, Lyn, and […]. These kinases have important roles in a variety of cellular functions, such as cell proliferation, survival, and differentiation. Src, the most well characterized member of this family, has been previously identified as a proto-oncogene. […] In melanoma, it has been shown that Yes1, and not other family members, such as Src, is functionally involved in the malignant phenotype. Additionally, a recent study examining the downregulation of Yes1 by shRNA found significant effects on cell survival/growth for basal-like and Her2-positive breast cancers. Despite the potential for Yes1 to be a target for the above-described cancers, there are very few reports on the identification of potent and selective inhibitors of Yes1 kinase. Antagonists of Yes1 would further elucidate Yes1 biology and help to confirm whether Yes1 is a viable target for therapeutic intervention in a variety of cancers. A compound that inhibits Yes1 could be important for the treatment of various cancers in which Yes1 is highly expressed and can also be used as a tool compound to help further elucidate Yes1 biology. To that end, we have developed a sensitive HTS biochemical assay for Yes1 activity. This assay was screened against several small compound libraries to look for modulators of activity. Inhibition is the desired output for this assay. NIH Molecular Libraries Probe Production Centers Network [MLPCN] NIH Chemical Genomics Center [NCGC] MLPCN Grant: MH084681
Two microliter of Yes1 enzyme (columns 1-2, 5-48; Millipore, Billerica, MA) are dispensed into Greiner, white solid-bottom 1536-well assay plates; columns 3 and 4 receive buffer without Yes1 as a control for maximum inhibition. Compounds (23 nL) are then transferred via Kalypsys pin tool equipped with 1536-pin array (10 nL slotted pins, V&P Scientific, San Diego, CA). The library compounds are in columns 5-48 and columns 1-4 serve as controls with DMSO in columns 1, 3 and 4 and 10 mM 1:3 fold serial of dasatinib in column 2. Following addition of compound and a 20 minute incubation, 1 uL of substrate (ATP and poly-E4Y from Sigma-Aldrich, St. Louis, MO) is added, and the biochemical reaction is allowed to progress for 60 minutes at room temperature. The production of ADP is then quantified by the ADP-Glo Kit (Promega, Madison, WI). First, 2 uL of the first kit reagent is added, and the reaction is incubated for 45 minutes; then, 4 uL of the second kit reagent are added and the reaction is incubated for 30 minutes at which time the luminescence is read on a Viewlux plate reader (Perkin-Elmer, Waltham, MA). The final concentration of reagents in the reaction are 4 nM Yes1, 0.1 mM ATP, 100 uM EGTA, 10 mM MgCl2, 0.3 mg/mL poly(E4Y), 50 mM Tris pH 7.5, 1 mM DTT, 150 mM NaCl, 0.01% Brij-35, and 5% glycerol. Data are normalized to DMSO-treated control columns with (maximum signal) and without (minimum signal) enzyme.
For `CN1CCC(CNc2ccc3ncc(-c4cccc(OC(F)(F)F)c4)n3n2)CC1`, the Potency was 2770 nM (active). For `NC(=O)Nc1cc(-c2ccc(CN3CCOCC3)c(F)c2)sc1C(=O)N[C@H]1CCCNC1`, the Potency was 1.7 nM (active). For `CCN(CC)CCOc1ccc(Nc2ncc3cc(-c4c(Cl)cccc4Cl)c(=O)n(C)c3n2)cc1`, the Potency was 0.4 nM (active). For `CC(NCc1ccc2c(c1)nc(NC(=O)c1ccc(-c3cn[nH]c3)s1)n2CC(C)(C)O)C(C)(C)C` (stereo unspecified), the Potency was 1.7 nM (active). `CC(C)Oc1cc(Nc2nc(N[C@@H](C)c3ccc(F)cn3)ncc2Cl)[nH]n1` was tested, and the Potency was 39.1 nM (active). In the case of `Cc1ccc(C(=O)Nc2cccc(C(F)(F)F)c2)cc1-c1ccc2nc(NCCN3CCOCC3)ncc2c1`, the Potency was 0.7 nM (active).
